Rows were chosen to be rich in hits. Some 7.7% of all compounds tested hit in one or more screens of this group.
RE007 growth inh = qHTS Assay for Inhibitors of the HIV-1 protein Vpr; S. pombe RE007 Vpr strain, BacTiter-Glo ATP luminescence, 24 h; Potency, µM (titrated, usually from 92.2 µM), for the others: at the highest dose activity change, negative = less growth, usual class: inhibitors; 360,000 tested, 0.21% active; active = well fitted falling curve with a large enough effect; note: potency is the fitted concentration of half-maximal effect; nearly all actives have a fitted effect of over 50% in size
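Fission yeast RE007 carrying one integrated HIV-1 vpr copy, seeded at OD 0.01 in PMG+AL medium with 23 nL pinned compound. Grown 24 h at 30 degrees; viability read by BacTiter-Glo luminescence after 5 min.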
Tb PYK inh = qHTS of Trypanosoma Brucei Inhibitors | pyruvate kinase (Trypanosoma brucei), Q57TT1 | AID 624173, 2012 | 410,000 tested, 0.12% active | Potency, µM (titrated, usually from 76.8 µM), for the others: at the highest dose activity, negative = inhibition, actives largely listed as inhibitors | TbPYK enzyme, Kinase-Glo Plus ATP luminescence, 45 min; note: potency is the fitted concentration of half-maximal effect; nearly all actives have a fitted effect of over 50% in size
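Glycolytic pyruvate kinase of T. brucei was incubated with substrate, test compound and 130 uM ADP for 45 minutes at room temperature. Luminescent Kinase-Glo Plus signal was measured after 10 minutes.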
Sm TGR inh = qHTS Assay for the Inhibitors of Schistosoma Mansoni Peroxiredoxins; purified TGR, DTNB reduction, TNB absorbance 405 nm; 360,000 tested, 3% active; Potency, µM (doses to about 114 µM), for the others: top-dose activity change, negative = inhibition, hits mostly inhibitors; Schistosoma mansoni thioredoxin glutathione reductase (TGR), Q962Y6; note: potency is the fitted concentration of half-maximal effect; nearly all actives have a fitted effect of over 60% in size
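First, TGR (20 nM dispensed) and NADPH were mixed with compound. Second, a 15 min room-temperature incubation followed. Third, further NADPH and then DTNB were added to start the reaction. Finally, TNB absorbance was monitored kinetically.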
HCMV inh = qHTS Assay for inhibitors of the human cytomegalovirus (HCMV) | HFF cells, HCMV-luciferase reporter, 72 h; active compounds read low | activity change, negative = inhibition, % at 57.5 µM | 410,000 tested, 4.5% active; in the data active = activity change below about -60%
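Inhibition of viral replication was scored as loss of reporter luminescence in HFFs infected with HCMV-luciferase (MOI 1 PFU/cell) for 72 h; compounds tested at 2 doses, normalized to buffer and Salinomycin controls.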
Giardia FBPA inh-1 = qHTS Assay for Inhibitors of Fructose-1,6-bisphosphate Aldolase from Giardia Lamblia; A8B2U2; purified Giardia FBPA; Potency, µM (titrated, usually from 59.6 µM), for inactives: top-dose activity, negative = inhibition, hits mostly inhibitors; 290,000 tested, 0.71% active; AID 2451, 2010; note: potency is the fitted concentration of half-maximal effect; nearly all actives have a fitted effect of over 55% in size
Target sequence (A8B2U2 whole entry, looked up): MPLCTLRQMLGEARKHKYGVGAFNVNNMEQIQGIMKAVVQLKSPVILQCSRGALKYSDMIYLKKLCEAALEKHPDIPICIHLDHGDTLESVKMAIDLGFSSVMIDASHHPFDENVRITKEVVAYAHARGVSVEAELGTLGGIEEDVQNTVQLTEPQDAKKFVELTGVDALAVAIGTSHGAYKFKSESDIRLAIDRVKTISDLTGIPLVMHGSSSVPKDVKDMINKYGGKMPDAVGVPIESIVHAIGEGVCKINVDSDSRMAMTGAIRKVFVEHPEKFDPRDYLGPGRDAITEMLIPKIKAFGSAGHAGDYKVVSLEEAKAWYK
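Giardia FBPA (40 nM reagent) was preincubated 10 min at RT with compound (up to 57.5 uM final), then substrate plus GAPDH/TPI/NAD/arsenate coupling system with diaphorase/resazurin was added; resorufin fluorescence (525/598 nm) was read after 20 min.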
FMDV antiviral = High Throughput Screening for Foot and Mouth Disease Virus Antivirals; FMDV antiviral cell-based qHTS; AID 1159524, 2015; Potency, µM (doses to about 57.9 µM), without a hit: top-dose activity change, negative = inhibition, hits mostly inhibitors; 410,000 tested, 1.2% active; calls by dose curve; tested in HEK293T cells; note: read-out not given here; potency is the fitted concentration of half-maximal effect; nearly all actives have a fitted effect of over 45% in size
Giardia growth = qHTS Assay for Inhibitors of Fructose-1,6-bisphosphate Aldolase from Giardia Lamblia: Giardia lamblia growth inhibition; Potency, µM (doses to about 57.5 µM), without a hit: at the highest dose activity change, negative = inhibition, most hits filed as inhibitors; Giardia lamblia trophozoite growth inhibition; shares compounds with Giardia FBPA inh-1; AID 2785, 2010; 1,500 tested, 5% active;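 note: potency is the fitted concentration of half-maximal effect; trophozoites exposed to compound for 48 h at 37 °C; nearly all actives have a fitted effect of over 70% in size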
Mammal cell tox = qHTS Assay for Inhibitors of Fructose-1,6-bisphosphate Aldolase from Giardia Lamblia: Mammalian cellular toxicity; AID 2786, 2010; Potency, µM (series often up to 57.5 µM), inactives show top-dose viability change, negative = toxicity, hits mostly inhibitors; shares compounds with Giardia FBPA inh-1; 1,500 tested, 4% active; mammalian cell viability counter-screen, qHTS;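 note: Chinese hamster ovary cells used as mammalian cytotoxicity surrogate; viability measured as cellular ATP by luminescence; potency is the fitted concentration of half-maximal effect; compound exposure lasted 48 h before reading; nearly all actives have a fitted effect of over 60% in size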
Giardia FBPA inh-2 = qHTS Assay for Inhibitors of Fructose-1,6-bisphosphate Aldolase from Giardia Lamblia: Primary screen confirmation; AID 2787, 2010; shares compounds with Giardia FBPA inh-1; Potency, µM (top dose mostly 57.5 µM), for the others: at the top dose activity change, negative = inhibition, most hits filed as inhibitors; purified Giardia aldolase enzyme activity, qHTS; 1,500 tested, 5% active; note: potency is the fitted concentration of half-maximal effect; nearly all actives have a fitted effect of over 45% in size
Rabbit aldolase = qHTS Assay for Inhibitors of Fructose-1,6-bisphosphate Aldolase from Giardia Lamblia: Rabbit FBPA Selectivity. Potency, µM (highest dose often 57.5 µM), inactives show at the highest dose activity, negative = inhibition, actives largely listed as inhibitors. shares compounds with Giardia FBPA inh-1. 1,500 tested, 4% active. Rabbit muscle FBPA enzyme inhibition, selectivity counter-screen; note: potency is the fitted concentration of half-maximal effect; nearly all actives have a fitted effect of over 60% in size
GAPDH counter = qHTS Assay for Inhibitors of Fructose-1,6-bisphosphate Aldolase from Giardia Lamblia: Coupling assay counterscreen confirmation; shares compounds with Giardia FBPA inh-1; GAPDH coupling enzyme counterscreen, biochemical, qHTS; Potency, µM (doses to about 57.5 µM), for inactives: at the top dose activity change, negative = inhibition, hits mostly inhibitors; 1,500 tested, 6% active; note: potency is the fitted concentration of half-maximal effect; nearly all actives have a fitted effect of over 55% in size
Numbers without * were called inactive; [ ] = remark or other dose. Unless noted, calls come from the whole dose curve; as a rule, active = well fitted curve in the direction sought with a large enough effect; inconclusive = small, poorly fitted or top-dose-only effect, or another doubt; inactive = no such curve, though single readings can be large; an effect the other way counts as inactive or inconclusive. % is set by controls: 0 for no effect and ±100 for the full control effect.

How did CCC(C(=O)C(C)C(O)C(C)CCc1ccc(C)c(O)c1C(=O)O)C1OC(CC)(C2CC[C@@](O)(CC)C(C)O2)CC1C (stereo not given in full) do in these assays?
Tb PYK inh: 3%; Giardia FBPA inh-1: 10%

How did Cc1nnc(NC(=O)c2ccc(S(=O)(=O)N3CCc4ccccc4C3)cc2)o1 do in these assays?
RE007 growth inh: 18%; Tb PYK inh: 5%; Sm TGR inh: 11%; HCMV inh: -39; Giardia FBPA inh-1: 18µM*; FMDV antiviral: -6%; Giardia growth: inconclusive; Mammal cell tox: 1%; Giardia FBPA inh-2: -7%; Rabbit aldolase: 7%; GAPDH counter: 6%

What do the screens show for `COc1ccc(CCN(C)C(=O)CSc2ncnc3sccc23)cc1OC`?
RE007 growth inh: -6%; Tb PYK inh: 1%; Sm TGR inh: -9%; HCMV inh: -10; Giardia FBPA inh-1: 3%; FMDV antiviral: inconclusive

How did CN(C)S(=O)(=O)c1ccc(NC(=S)NC(=O)c2ccc(Br)o2)cc1 do in these assays?
Sm TGR inh: inconclusive; HCMV inh: inconclusive; Giardia FBPA inh-1: 16µM*; Giardia growth: 3%[10.4 µM]; Mammal cell tox: -8%; Giardia FBPA inh-2: 1%; Rabbit aldolase: 7%; GAPDH counter: 15%

Results for CC(C)(C)c1ccc(C(=O)NCC(c2ccco2)S(=O)(=O)c2ccccc2)cc1 (stereo not given) ?
Tb PYK inh: -8%; Sm TGR inh: -14%; HCMV inh: -18; FMDV antiviral: -25%

How did CNCCCNC(=O)c1ccc(/C=N/O)nc1 do in these assays?
RE007 growth inh: 7%; Tb PYK inh: -11%; Sm TGR inh: -35%; HCMV inh: -38; Giardia FBPA inh-1: 16µM*; FMDV antiviral: 12%; Giardia growth: 60%; Mammal cell tox: -6%; Giardia FBPA inh-2: 1%; Rabbit aldolase: 8%; GAPDH counter: 4%

What do the screens show for `Cc1cccc(C(=O)Nc2nnc(-c3cccnc3)o2)c1`?
RE007 growth inh: -4%; Tb PYK inh: 1%; Sm TGR inh: 3%; HCMV inh: 12; Giardia FBPA inh-1: 16µM*; FMDV antiviral: 9%; Giardia growth: inconclusive; Mammal cell tox: inconclusive; Giardia FBPA inh-2: 4%; Rabbit aldolase: -1%; GAPDH counter: -1%

Screens deposited in PubChem BioAssay by National Center for Advancing Translational Sciences (NCATS).
